Source: PubChem BioAssay
PLK1 PBD block – qHTS for Inhibitors of PLK1-PDB (polo-like kinase 1 - polo-box domain): Primary Screen. actives 2.8% (n = 360,000). Potency, µM, for the others: max response, negative = inhibition, most hits filed as inhibitors. Serine/threonine-protein kinase PLK1 (Homo sapiens), P53350. Plk1 PBD binding of FITC phosphopeptide, fluorescence polarization; note: series mostly up to about 57 µM; % is set by controls: 0 for no effect and ±100 for the full control effect; nearly all actives have a fitted effect of over 65% in size
G9a inh – qHTS Assay for Inhibitors of Histone Lysine Methyltransferase G9a. AID 504332, 2011. Histone-lysine N-methyltransferase EHMT2 (Homo sapiens), Q96KQ7. G9a H3K9 monomethylation, AlphaScreen, 2 h. Potency, µM (series often up to 102 µM), without a hit: top-dose activity, negative = inhibition, most hits filed as inhibitors. actives 8.8% (n = 350,000); note: % is set by controls: 0 for no effect and ±100 for the full control effect; nearly all actives have a fitted effect of over 75% in size
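AlphaScreen detection with an anti-monomethyl H3K9 antibody quantified product after a 2 h room-temperature reaction containing 500 nM biotinylated H3K9 peptide, 20 µM SAM and 20 nM enzyme, which had been preincubated 15 min with compound.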
JMJD2A Tudor – qHTS Assay for Inhibitors of JMJD2A-Tudor Domain | Lysine-specific demethylase 4A (Homo sapiens), O75164 | AlphaScreen JMJD2A-Tudor / H3K4me3 peptide binding | Potency, µM (top dose mostly 114 µM), for inactives: at the highest dose activity change, negative = inhibition, actives largely listed as inhibitors | actives 4.4% (n = 390,000) | AID 504339, 2011; note: % is set by controls: 0 for no effect and ±100 for the full control effect; nearly all actives have a fitted effect of over 50% in size
Target sequence (O75164 whole entry, looked up, the tested form may be a part): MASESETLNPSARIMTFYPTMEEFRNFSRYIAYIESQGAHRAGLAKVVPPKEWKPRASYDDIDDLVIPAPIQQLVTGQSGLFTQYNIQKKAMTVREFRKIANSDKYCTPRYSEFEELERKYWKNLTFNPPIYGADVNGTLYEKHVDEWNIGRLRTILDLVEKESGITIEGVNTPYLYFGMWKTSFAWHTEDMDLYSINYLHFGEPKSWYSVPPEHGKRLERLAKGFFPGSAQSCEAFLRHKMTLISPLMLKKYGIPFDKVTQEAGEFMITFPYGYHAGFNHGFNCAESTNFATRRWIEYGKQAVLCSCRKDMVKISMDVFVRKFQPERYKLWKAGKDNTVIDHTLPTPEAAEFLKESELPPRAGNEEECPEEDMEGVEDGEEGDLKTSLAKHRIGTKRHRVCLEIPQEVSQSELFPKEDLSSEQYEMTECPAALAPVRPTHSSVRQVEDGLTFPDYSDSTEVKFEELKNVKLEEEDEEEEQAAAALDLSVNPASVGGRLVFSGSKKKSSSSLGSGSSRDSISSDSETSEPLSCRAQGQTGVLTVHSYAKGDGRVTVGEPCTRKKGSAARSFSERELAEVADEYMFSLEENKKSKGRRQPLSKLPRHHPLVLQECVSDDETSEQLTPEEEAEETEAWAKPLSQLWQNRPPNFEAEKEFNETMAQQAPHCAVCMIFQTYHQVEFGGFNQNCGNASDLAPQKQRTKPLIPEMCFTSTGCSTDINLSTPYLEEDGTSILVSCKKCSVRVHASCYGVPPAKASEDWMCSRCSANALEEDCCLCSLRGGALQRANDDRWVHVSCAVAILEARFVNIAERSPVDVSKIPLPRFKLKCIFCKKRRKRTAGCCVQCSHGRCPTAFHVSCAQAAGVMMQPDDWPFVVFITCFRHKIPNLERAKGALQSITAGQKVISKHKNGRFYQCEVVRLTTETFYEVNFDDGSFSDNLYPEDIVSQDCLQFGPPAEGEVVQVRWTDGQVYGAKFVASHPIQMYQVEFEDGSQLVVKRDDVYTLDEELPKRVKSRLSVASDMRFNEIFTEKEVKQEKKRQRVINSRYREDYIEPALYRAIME
HP1b binding inh – HTS for Inhibitors of HP1-beta Chromodomain Interactions with Methylated Histone Tails. AID 540317, 2011. Chromobox protein homolog 1 (Homo sapiens), P83916. actives 0.56% (n = 390,000). AlphaScreen HP1-beta / biotin-H3K9me3 peptide binding. Potency, µM (doses to about 114 µM), for inactives: at the highest dose activity change, negative = inhibition, usual class: inhibitors; note: nearly all actives have a fitted effect of over 70% in size
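Compound inhibition of the preformed complex between 50 nM HP1-beta and 50 nM biotinylated H3K9me3 peptide was read by AlphaScreen. Buffer was PBS pH 7.4 with 0.01% Tween-20. Incubations ran 30 min at room temperature, with 10 ug/mL donor/acceptor beads.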
BAZ2B inh – qHTS Assay for Inhibitors of BAZ2B; Potency, µM (titrated, usually from 114 µM), for the others: at the highest dose activity change, negative = inhibition, usual class: inhibitors; AlphaScreen BAZ2B-H3K14Ac peptide displacement; Bromodomain adjacent to zinc finger domain protein 2B (Homo sapiens), Q9UIF8; actives 4.4% (n = 360,000); note: % is set by controls: 0 for no effect and ±100 for the full control effect; nearly all actives have a fitted effect of over 60% in size
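AlphaScreen displacement of biotin-H3(5-23)K14Ac peptide (50 nM final) from BAZ2B (50 nM final) in PBS pH 7.4, 0.01% Tween-20; complex preformed 30 min RT, then compounds (top 110 uM) 30 min RT, beads 20 min dark.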
VDR inhibitor – Inhibitors of the vitamin D receptor (VDR): qHTS; AID 504847, 2011; VDR-SRC2-3 peptide fluorescence polarization, 2 h; Potency, µM, inactives show max response, negative = inhibition, usual class: inhibitors; actives 0.93% (n = 400,000); Vitamin D3 receptor (Homo sapiens), P11473; note: % is set by controls: 0 for no effect and ±100 for the full control effect
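Fluorescence polarization assay measuring small-molecule disruption of VDR binding to the coregulator peptide SRC2-3. Compounds were pin-transferred (23 nl) into the reagent mix and incubated 2 h at room temperature before reading.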
Active calls of the source: *; ? = inconclusive; nt = not tested or not shown; [ ] = another dose, or the depositor's remark. A selection: hits, their analogues and other compounds. The true share with any hit is near 11%. Calls come from the whole dose curve; as a rule, active = well fitted curve in the direction sought with a large enough effect; inconclusive = small, poorly fitted or top-dose-only effect, or another doubt; inactive = no such curve, though single readings can be large; an effect the other way counts as inactive or inconclusive. Potency is the fitted concentration of half-maximal effect.

SMILES | PLK1 PBD block | G9a inh | JMJD2A Tudor | HP1b binding inh | BAZ2B inh | VDR inhibitor
O=C(COc1ccc(F)cc1)Nc1cc(S(=O)(=O)N2CCCCC2)ccc1N1CCCCC1 | 5.0% | 2µM* | ? | -4.7% | ? | 24.8%
COC(=O)[C@@]1(Cc2ccc(OC)cc2)[C@H]2c3cc(C(=O)N4CCCC4)n(CCN4CCOCC4)c3C[C@H]2CN1C(=O)c1ccccc1 | -7.1% | nt | nt | nt | nt | nt
CCc1noc(C)c1C(=O)Nc1nc(-c2cc(OC)ccc2OC)cs1 | -3.5% | -26.9% | -24.8% | 2.9% | -0.7% | -8.0%
Fc1ccc(-c2noc3ncnc(NCCc4ccccc4)c23)cc1 | nt | 6.4%[59 µM] | 15.9% | 35.0% | 21.7%[57.1 µM] | 1.4%
CCN1C(=O)/C(=C\c2ccncc2)SC1=Nc1ccc(C)c(C)c1 | -0.8% | ? | 50.1µM* | ? | 31.6µM* | ?
CC(=O)c1cccc(NC(=O)CN2C(=O)CCc3cc(S(=O)(=O)N4CCCCC4)ccc32)c1 | nt | -0.2%[59 µM] | -26.5% | 17.3% | -4.7% | -12.4%
O=C(/C=C/c1ccccc1)Oc1ccc(C(=S)N2CCOCC2)cc1 | -14.6% | -24.4% | -15.0%[11.4 µM] | 13.5% | -0.5% | 1.8%
CC(=O)N1CCN(C(=S)c2ccc([N+](=O)[O-])cc2)CC1 | ? | 22.4µM* | ? | -6.0% | -1.9% | -5.5%
CC(=O)Nc1ccc(S(=O)(=O)Oc2cccc(/C=C3\SC(N)=NC3=O)c2)cc1 | 4.23µM* | -1.2%[59 µM] | 25.1µM* | -0.8% | -31.1% | 35.5µM*
Cc1ccc(S(=O)(=O)N2CCN(c3nc(C#N)nc4ccccc34)CC2)cc1 | nt | nt | -10.9% | nt | nt | nt
Cc1nnc(N2CCCC(C(=O)NCc3ccccc3)C2)c2nn(-c3ccccc3)c(C)c12 (stereo not drawn) | nt | -6.1%[59 µM] | -3.4% | 21.5% | -2.9% | 1.2%
CCN1C(=O)C(=O)c2cc(C)ccc21 | -10.2% | nt | -21.7% | 18.7% | nt | -3.4%
CCC(=O)N(CCC(c1ccco1)C(C)C)Cc1ccccc1 (stereo not drawn) | ? | nt | 79.4µM* | 0.0% | 4.2% | ?
Cc1cc(C)c(C#N)c(SCC(=O)N2CCCCC2)n1 | ? | 14.1µM* | ? | 6.9% | -0.1% | -2.7%
O=C(Nc1nc(-c2cccs2)cs1)C1=COCCO1 | 3.36µM* | 10.0% | 14.1µM* | ? | 1.2% | ?
COc1ccc(CNC(=O)COC(=O)c2ccc(OCc3c(C)noc3C)cc2)cc1OC | 29.9µM* | 2.2%[59 µM] | ? | ? | 8.8% | ?
CCCNC(=O)C1(C)CCN(Cc2ccc(C(=O)OCC)cc2)C1 (stereo not drawn) | -11.2% | nt | nt | nt | nt | nt
C=C1SC(Nc2c(C)cc(C)cc2C)=NC12CCCCC2 | -10.9% | -27.6% | -12.4% | 27.6% | -14.5% | -22.2%
NS(=O)(=O)c1ccc(NC(=O)COC(=O)c2cc(Cl)ccc2[N+](=O)[O-])cc1 | -15.6% | -4.8%[59 µM] | -13.7% | 7.6% | -15.3% | 11.1%
O=[N+]([O-])c1cccnc1N1CCN(c2ccc(F)cc2)CC1 | ? | 44.7µM* | 25.1µM* | 44.7µM* | 39.8µM* | -16.0%
O=C(COc1ccc([N+](=O)[O-])cc1)Nc1cc(S(=O)(=O)N2CCCCC2)ccc1N1CCCCC1 | -10.4% | 1.78µM* | 20µM* | -15.7% | -37.6% | -13.7%
COC(=O)CNC(=O)C1CCN(S(=O)(=O)c2cccc3nsnc23)CC1 | 2.9% | -6.1%[59 µM] | 25.7% | 86.4% | -2.1% | -5.5%
O=C1c2cccc3c([N+](=O)[O-])ccc(c23)C(=O)N1c1ccccn1 | ? | 70.8µM* | 0.8%[11.4 µM] | -29.7% | ? | -15.2%
Cc1cccc2nc(-c3cccnc3)c(Nc3ccc(C(C)C)cc3)n12 | nt | ? | -15.4% | -0.2% | -12.9% | -6.0%
